Measurements published in the supplement of paper PMC12350171.
Where a name gives a salt, the structure may show the parent alone. Values without a mark were called inactive.

How the values were obtained:
Settings in all cases: 20 µM
[1] = test system: Salmonella enterica typhimurium; assay: growth AUC normalised to DMSO control (fraction of control); higher = less growth inhibition, active = hit call of the paper
How it was run: (§1)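 Hemin and NAD were added to the medium for Haemophilus parainfluenzae. All pathogens, after two anaerobic passages, were inoculated at a starting OD578 of 0.01 into pre-reduced mGAM plates with 20 μM compound and 1% DMSO under breathable seals, and OD578 was read hourly for 24 h in three biological replicates. AUC of each growth curve was obtained with the trapezoidal rule up to the exponential-to-stationary transition and normalised to DMSO controls from the same plate.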

[2] = test system: Shigella flexneri; assay: as above
How it was run: as §1

[3] = test system: Vibrio cholerae; assay: as above
How it was run: as §1

[4] = test system: Yersinia pseudotuberculosis; assay: as above
How it was run: as §1

[5] = test system: P. vulgatus RND KO; assay: growth AUC normalised to DMSO control (median) (fraction of control); higher = less growth inhibition, active = hit call of the paper
How it was run: (§2)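 In 96-well plates of mGAM seeded at OD578 0.01, strains that had been passaged twice overnight without oxygen were exposed to approved-drug library compounds at 20 μM with 1% DMSO. Hourly OD578 readings were taken for 24 h in an anaerobic incubator. The trapezoidal-rule area under the curve, with curves truncated at entry into stationary phase, was expressed relative to same-plate vehicle wells as the median of three biological replicates.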

[6] = test system: P. vulgatus WT; assay: as above
How it was run: as §2

[7] = test system: S. enterica typhimurium WT; assay: as above
How it was run: as §2

[8] = test system: S. enterica typhimurium tolC KO; assay: as above
How it was run: as §2
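Throughout, for growth AUC normalised to DMSO control (median): active when median AUC fell below 0.1.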

SMILES | growth AUC normalised to DMSO control [1] | growth AUC normalised to DMSO control [2] | growth AUC normalised to DMSO control [3] | growth AUC normalised to DMSO control [4] | growth AUC normalised to DMSO control [5] | growth AUC normalised to DMSO control [6] | growth AUC normalised to DMSO control [7] | growth AUC normalised to DMSO control [8]
CC(=O)[C@H]1CC[C@H]2[C@@H]3C=CC4=CC(=O)CC[C@@]4(C)[C@@H]3CC[C@]12C [Dydrogesterone] | 1 | 0.986 | 0.99 | 1.01 | 1.02 | 1.04 | 1.01 | 0.909
CC1(C)S[C@@H]2[C@H](NC(=O)[C@H](NC(=O)N3CCNC3=O)c3ccccc3)C(=O)N2[C@H]1C(=O)O [Azlocillin sodium salt] | 0.766 (active) | 0.0935 (active) | 0.78 (active) | 0.281 (active) | 0.0105 (active) | 0.0107 (active) | 0.887 | 0.00584 (active)
CCCc1nn(C)c2c(=O)[nH]c(-c3cc(S(=O)(=O)N4CCN(C)CC4)ccc3OCC)nc12 [Sildenafil] | 1.02 | 1.07 | 1.06 | 1.03 | 1.02 | 1.02 | 1.02 | 1
CN(C)CCCN1c2ccccc2CCc2ccc(Cl)cc21 [Clomipramine hydrochloride] | 0.992 | 1 | 0.874 | 1.01 | 0.976 | 0.957 | 1.01 | 0.962
COCCOC(=O)C1=C(C)NC(C)=C(C(=O)OC(C)C)C1c1cccc([N+](=O)[O-])c1 (stereo not given) [Nimodipine] | 0.984 | 0.939 | 0.956 | 0.957 | 1.02 | 1 | 0.991 | 0.967
COC(=O)C1=C(C)NC(C)=C(C(=O)OC(C)C)C1c1cccc2nonc12 (stereo not given) [Isradipine] | 1.01 | 1.02 | 1.02 | 1 | 1.02 | 1.05 | 1.02 | 0.979
CS(=O)(=O)OCCCCOS(C)(=O)=O [Busulfan] | 1.01 | 1.04 | 1.07 | 1.03 | 1.02 | 0.994 | 1.01 | 1.01
CN1CCN(C(c2ccccc2)c2ccc(Cl)cc2)CC1 (stereo not given) [Chlorcyclizine hydrochloride] | 1 | 0.993 | 0.927 | 0.984 | 0.987 | 0.963 | 0.992 | 0.958
CCC1=C(C)CN(C(=O)NCCc2ccc(S(=O)(=O)NC(=O)N[C@H]3CC[C@H](C)CC3)cc2)C1=O [Glimepiride] | 1.02 | 1.01 | 1.02 | 1.01 | 1.03 | 1.01 | 1.03 | 0.993
c1coc(CNc2ncnc3[nH]cnc23)c1 [Kinetin] | 1.01 | 1.02 | 1.01 | 0.992 | 1.01 | 1.05 | 1 | 1.01
CC12CC3CC(C)(C1)CC(N)(C3)C2 [Memantine hydrochloride] | 0.997 | 0.99 | 1.01 | 0.985 | 1.01 | 1.02 | 1.01 | 1
Cc1cnc(C(=O)O)c[n+]1[O-] [Acipimox] | 0.983 | 1 | 0.982 | 0.969 | 1 | 0.994 | 1.01 | 0.992
CNCCC(Oc1ccccc1OC)c1ccccc1 (stereo not given) [Nisoxetine hydrochloride] | 0.949 | 1.02 | 1 | 0.993 | 1.01 | 1 | 0.957 | 0.91
CN(C)CCCN1c2ccccc2Sc2ccccc21 [Promazine hydrochloride] | 0.936 | 0.945 | 0.86 (active) | 0.965 | 0.821 | 0.776 | 0.991 | 0.971
C#C[C@]1(OC(C)=O)CC[C@H]2[C@@H]3CCC4=CC(=NO)CC[C@@H]4[C@H]3CC[C@@]21CC (mixture of isomers) [Norgestimate] | 0.995 | 0.971 | 0.984 | 0.988 | 0.836 | 0.88 | 0.999 | 0.955
CC(=O)N(CC(O)CO)c1c(I)c(C(=O)NCC(O)CO)c(I)c(C(=O)NCC(O)CO)c1I (stereo not given) [Iohexol] | 0.997 | 0.968 | 0.995 | 1 | 1.01 | 0.978 | 0.999 | 1.01
CCN(CC)CC#CCOC(=O)C(O)(c1ccccc1)C1CCCCC1 (stereo not given) [Oxybutynin chloride] | 0.977 | 0.944 | 0.935 | 0.981 | 0.976 | 0.986 | 0.999 | 0.946
CN1CC2c3ccccc3Oc3ccc(Cl)cc3C2C1 (stereo not given) [Asenapine maleate] | 0.954 | 0.974 | 0.837 (active) | 0.976 | 0.939 | 0.948 | 0.973 | 0.935
CC(C(=O)O)c1ccc(C(=O)c2cccs2)cc1 (stereo not given) [Suprofen] | 0.987 | 1.04 | 1.05 | 1.02 | 1.01 | 1.03 | 0.996 | 0.995
CC(=O)N[C@@H](CC(=O)O)C(=O)N[C@@H](CCC(=O)O)C(=O)O [Spaglumic acid] | 1.03 | 1.01 | 1.02 | 1.02 | 1.01 | 1.04 | 1.01 | 1
CCN(CC)CCNC(C(=O)OCCC(C)C)c1ccccc1 (stereo not given) [Camylofine chlorhydrate] | 0.992 | 0.991 | 0.953 | 0.997 | 1.01 | 1.02 | 1 | 0.973
CC(C)(C)NC(=O)[C@H]1CC[C@H]2[C@@H]3CC[C@H]4NC(=O)C=C[C@]4(C)[C@H]3CC[C@]12C [Finasteride] | 1.02 | 1.02 | 1.03 | 1.01 | 1.02 | 1.04 | 1.01 | 0.895
Clc1ccc(C(c2ccccc2Cl)C(Cl)Cl)cc1 (stereo not given) [Mitotane] | 1 | 0.999 | 1.07 | 1.02 | 0.97 | 0.94 | 1 | 0.957
CCCCCCC[N+](CC)(CC)CCCCc1ccc(Cl)cc1 [Clofilium tosylate] | 1 | 0.99 | 1.02 | 1.02 | 0.973 | 0.859 | 1.01 | 0.541
Cc1cccc(C)c1NC(=O)C1CCCCN1C (stereo not given) [Mepivacaine hydrochloride] | 1.01 | 1.06 | 1.07 | 1.02 | 1.06 | 1.05 | 0.99 | 0.996
CN1C(C(=O)Nc2ccccn2)=C(O)c2ccccc2S1(=O)=O [Piroxicam] | 0.973 | 0.995 | 0.892 | 1.01 | 1.01 | 1.04 | 1.01 | 0.977
COc1ccc2[nH]c([S+]([O-])Cc3ncc(C)c(OC)c3C)nc2n1 (stereo not given) [Tenatoprazole] | 0.988 | 1 | 0.894 | 0.998 | 1.03 | 1.06 | 1 | 0.963
CC(C)(C)C(=O)OCOC(=O)[C@@H]1N2C(=O)[C@@H](NC(=O)[C@H](N)c3ccccc3)[C@H]2SC1(C)C [Pivampicillin] | 0.97 | 1.01 | 0.987 | 0.818 (active) | 1.01 | 1.02 | 0.993 | 1
CC(=O)NS(=O)(=O)c1ccc(N)cc1 [Sulfacetamide sodic hydrate] | 1 | 1.01 | 0.988 | 0.998 | 1.01 | 1.05 | 1.01 | 0.997
CC(C)(C)NC[C@H](O)COc1ccccc1C1CCCC1 [Penbutolol sulfate] | 1.01 | 1.02 | 1 | 1.02 | 0.994 | 1.01 | 1 | 0.947
